Consider six compounds from PubChem BioAssay.

Each structure is given as a SMILES string. Activity calls are given as the source filed them.

The test system of test [1] is Plasmodium falciparum Sir2 (PF13_0152, Sir2A). The test can be described thus: pfSir2 binders on small-molecule microarrays, primary screen, biochemical, small-molecule microarray, 635 nm fluorescence (AID 1098).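 Note: score merges spot fluorescence intensity with its signal-to-noise ratio.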 The conditions noted are these: small-molecule microarray binding, fluorescence 635 nm; higher = more signal.
The nature of test [2]: small-molecule microarray binders of probe aDKK1, primary screen, biochemical, biotinylated probe, 635/667 nm fluorescence (AID 1099).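 Note: score merges 667nm spot fluorescence with signal to noise across triplicate slides.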 The conditions noted are these: higher = more signal.
Test [3] can be described thus: small-molecule microarray binders of probe aCHRDL2, primary screen, biochemical, biotinylated probe, 635/667 nm fluorescence (AID 1100). The conditions noted are these: higher = more signal.
Test [4] can be described thus: splicing luciferase reporter signal modulators, primary screen, spliceosome inhibition project, cell-based, HEK293, splice +/- reporter (AID 1101).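 Note: HEK293 cells carrying a splicing-competent luciferase reporter gene; test concentration not given here.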 The conditions noted are these: luminescence, 24 h, higher = more signal, called active from +8 up or from −8 down.
The target in test [5] is Fibroblast growth factor 10 (Homo sapiens) (UniProt O15520). The test can be described thus: FGF10 binders on small-molecule microarrays, primary screen, biochemical, small-molecule microarray, 635 nm fluorescence (AID 1102). The conditions noted are these: FGF10 binding, fluorescence 635 nm, higher = more signal.
Test [6] concerns glycogen synthase kinase-3 (GSK3A per assay name; protocol says GSK3B). The test can be described thus: GSK3 binders on small-molecule microarrays, primary screen, biochemical, small-molecule microarray, 635 nm fluorescence, GSK3A (AID 1103). Note: the record names both GSK3A and GSK3B. The conditions noted are these: small-molecule microarray binding, fluorescence 635 nm; higher = more signal.
In test [7] the target is Epidermal growth factor receptor (Homo sapiens) (UniProt P00533). The test can be described thus: EGFR binders on small-molecule microarrays, primary screen, biochemical, small-molecule microarray, 635 nm fluorescence (AID 1104).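 Note: score merges 667 nm emission intensity with spot signal to noise over triplicate slides.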 The conditions noted are these: EGFR binding, higher = more signal.
For test [8], the target named is Follistatin-related protein 3 (Homo sapiens) (UniProt O95633). The test can be described thus: FSTL3 binders on small-molecule microarrays, primary screen, biochemical, small-molecule microarray, 635 nm fluorescence (AID 1105).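 Note: score merges emission near 667 nm and signal to noise per printed spot across three slides.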 The conditions noted are these: FSTL3 binding, higher = more signal.
The target of test [9] is Dickkopf-related protein 1 (Homo sapiens) (UniProt O94907). The test can be described thus: DKK1 binders on small-molecule microarrays, primary screen, biochemical, small-molecule microarray, 635 nm fluorescence scan (AID 1106).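 Note: score merges emission near 667 nm with signal to noise over three replicate slides.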 The conditions noted are these: DKK1 binding, higher = more signal.
Test [10] relates to Inhibin beta A chain (activin A). The test can be described thus: INHBA (activin A) binders on microarrays, primary screen, biochemical, small-molecule microarray, 635 nm fluorescence scan (AID 1107).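 Note: mouse activin A protein probed at 4.33 µg/mL on printed slides; score merges bound-protein fluorescence near 667 nm with spot signal-to-noise.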 The conditions noted are these: small-molecule microarray binding, higher = more signal.
In test [11] the test system is Human papillomavirus type 1a protein E7 (residues 44-93). The test can be described thus: HPV1a E7 fragment binders on microarrays, primary screen, biochemical, small-molecule microarray, residues 44-93, 635 nm fluorescence (AID 1108).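 Note: E7 fragment applied at 1 µg/mL in TBST for 1 h at 4 C; score combines spot fluorescence with its signal to noise ratio.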 The conditions noted are these: small-molecule microarray binding, fluorescence 635 nm; higher = more signal.
Test [12] in a line: modulators of HCV replicon luciferase signal, primary screen, HCV replication inhibitor project, Huh7 cells, luciferase reporter (AID 1109).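 Note: huh7 hepatoma cells harbouring a luciferase neomycin HCV replicon reporter; luciferase luminescence as measure of HCV replicon replication; test concentration not given here.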 The conditions noted are these: 48 h, higher = more signal.
Test [13] has as its target Left-right determination factor 2 (Homo sapiens) (UniProt O00292). The test can be described thus: LEFTY2 binders on small-molecule microarrays, primary screen, biochemical, small-molecule microarray, 635 nm fluorescence scan (AID 1110). The conditions noted are these: LEFTY2 binding, higher = more signal.
Test [14] has as its target Calmodulin-1 (Homo sapiens) (UniProt P0DP23). The test can be described thus: CALM1 binders on microarrays, EGTA buffer, profiling panel, biochemical, small-molecule microarray, Cy5-labelled CALM1 (AID 1111).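 Note: labelled calmodulin applied in Tris saline Tween buffer holding calcium plus EGTA and DTT.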 The conditions noted are these: Cy5-CALM1 binding fluorescence, higher = more signal.
The target is the same in test [15]. The test can be described thus: calcium-bound CALM1 binders on microarrays, profiling panel, artefact control for SMM control-protein annotation, biochemical, small-molecule microarray, Cy5-labelled CALM1, plus calcium (AID 1112).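 Note: score merges spot fluorescence with signal to noise from triplicate slides.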 The conditions noted are these: Cy5-CALM1 binding fluorescence, higher = more signal.
The nature of test [16]: small-molecule microarray binders of probe aWnt5a, primary screen, biochemical, biotinylated probe, 635/667 nm fluorescence (AID 1113).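 Note: score merges 667 nm fluorescence intensity with signal-to-noise per printed feature.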 The conditions noted are these: higher = more signal.
A short description of test [17]: small-molecule microarray binders of probe aShh, primary screen, biochemical, biotinylated probe, 635/667 nm fluorescence (AID 1114).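 Note: probe is biotin-labelled aShh protein from a stem cell growth factor screen; measures binding of labelled protein to compounds printed on the slide; score merges feature fluorescence at 667 nm with signal-to-noise.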 The conditions noted are these: higher = more signal.
Test [18] is described as follows: small-molecule microarray binders of probe aNog, primary screen, biochemical, biotinylated probe, 635/667 nm fluorescence (AID 1115).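 Note: probe is biotinylated aNog protein used at 0.15 µg/mL for 1 h at 4 C; z-score combines 667 nm fluorescence of each spot with its signal to noise.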 The conditions noted are these: higher = more signal.
The target in test [19] is Torsin-1A-interacting protein 1 (Homo sapiens) (UniProt Q5JTV8). The test can be described thus: LAP1 binders from COS7 cell lysate, primary screen, small-molecule microarray, 635/667 nm fluorescence (AID 1116). The conditions noted are these: COS7-hLAP1 lysate binding, 635 nm fluorescence, higher = more signal.
Test [20] has as its target Alpha-bungarotoxin (Bungarus multicinctus) (UniProt P60615). The test can be described thus: alpha-bungarotoxin binders on microarray, profiling panel, artefact control for SMM control protein annotation, biochemical, small-molecule microarray, Alexa647 label, 635/667 nm fluorescence (AID 1117). The conditions noted are these: alpha-BTX-A647 binding fluorescence, higher = more signal.

Torsin-1A-interacting protein 1 (Homo sapiens), sequence (Q5JTV8 whole entry, looked up): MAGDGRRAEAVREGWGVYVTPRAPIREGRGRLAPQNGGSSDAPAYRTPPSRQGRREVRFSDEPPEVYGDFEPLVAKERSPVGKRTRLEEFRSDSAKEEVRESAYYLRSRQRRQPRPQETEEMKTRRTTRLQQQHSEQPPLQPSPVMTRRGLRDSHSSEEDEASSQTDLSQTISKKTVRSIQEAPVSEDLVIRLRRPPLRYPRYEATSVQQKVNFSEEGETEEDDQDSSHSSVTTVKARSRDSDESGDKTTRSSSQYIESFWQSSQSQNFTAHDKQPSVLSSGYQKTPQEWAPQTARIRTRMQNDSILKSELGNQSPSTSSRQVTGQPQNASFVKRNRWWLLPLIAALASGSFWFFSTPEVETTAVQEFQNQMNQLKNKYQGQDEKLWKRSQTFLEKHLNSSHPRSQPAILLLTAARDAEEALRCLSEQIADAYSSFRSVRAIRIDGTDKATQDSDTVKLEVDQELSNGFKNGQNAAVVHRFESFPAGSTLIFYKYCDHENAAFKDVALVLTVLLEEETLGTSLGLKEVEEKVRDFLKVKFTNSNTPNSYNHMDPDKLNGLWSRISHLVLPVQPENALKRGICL
Left-right determination factor 2 (Homo sapiens), sequence (O00292 whole entry, looked up): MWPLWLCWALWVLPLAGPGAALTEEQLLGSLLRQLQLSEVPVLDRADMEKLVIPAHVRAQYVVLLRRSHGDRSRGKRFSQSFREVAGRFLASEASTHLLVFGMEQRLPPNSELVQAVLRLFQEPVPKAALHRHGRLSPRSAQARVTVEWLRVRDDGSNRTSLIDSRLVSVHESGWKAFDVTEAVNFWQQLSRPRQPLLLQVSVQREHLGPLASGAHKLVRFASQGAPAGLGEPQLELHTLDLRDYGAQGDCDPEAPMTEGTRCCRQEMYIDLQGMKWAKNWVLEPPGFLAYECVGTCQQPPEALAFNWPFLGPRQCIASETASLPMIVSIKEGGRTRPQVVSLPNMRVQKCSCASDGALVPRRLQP
Dickkopf-related protein 1 (Homo sapiens), sequence (O94907 whole entry, looked up): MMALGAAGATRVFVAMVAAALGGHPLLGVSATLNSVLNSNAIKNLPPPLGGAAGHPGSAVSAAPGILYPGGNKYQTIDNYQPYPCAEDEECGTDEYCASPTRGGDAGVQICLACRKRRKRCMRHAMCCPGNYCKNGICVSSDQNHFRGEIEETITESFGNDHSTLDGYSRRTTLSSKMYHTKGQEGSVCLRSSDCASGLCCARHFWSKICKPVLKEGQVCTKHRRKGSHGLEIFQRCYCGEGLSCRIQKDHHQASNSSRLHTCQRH
Follistatin-related protein 3 (Homo sapiens), sequence (O95633 whole entry, looked up): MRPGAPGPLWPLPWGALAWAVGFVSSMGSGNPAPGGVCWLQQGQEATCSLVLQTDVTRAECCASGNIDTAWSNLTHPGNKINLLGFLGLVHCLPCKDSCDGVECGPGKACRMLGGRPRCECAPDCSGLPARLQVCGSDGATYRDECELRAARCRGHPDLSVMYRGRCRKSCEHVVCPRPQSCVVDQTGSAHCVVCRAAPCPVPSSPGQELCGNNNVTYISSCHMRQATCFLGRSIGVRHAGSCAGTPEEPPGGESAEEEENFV
Epidermal growth factor receptor (Homo sapiens), sequence (P00533 whole entry, looked up): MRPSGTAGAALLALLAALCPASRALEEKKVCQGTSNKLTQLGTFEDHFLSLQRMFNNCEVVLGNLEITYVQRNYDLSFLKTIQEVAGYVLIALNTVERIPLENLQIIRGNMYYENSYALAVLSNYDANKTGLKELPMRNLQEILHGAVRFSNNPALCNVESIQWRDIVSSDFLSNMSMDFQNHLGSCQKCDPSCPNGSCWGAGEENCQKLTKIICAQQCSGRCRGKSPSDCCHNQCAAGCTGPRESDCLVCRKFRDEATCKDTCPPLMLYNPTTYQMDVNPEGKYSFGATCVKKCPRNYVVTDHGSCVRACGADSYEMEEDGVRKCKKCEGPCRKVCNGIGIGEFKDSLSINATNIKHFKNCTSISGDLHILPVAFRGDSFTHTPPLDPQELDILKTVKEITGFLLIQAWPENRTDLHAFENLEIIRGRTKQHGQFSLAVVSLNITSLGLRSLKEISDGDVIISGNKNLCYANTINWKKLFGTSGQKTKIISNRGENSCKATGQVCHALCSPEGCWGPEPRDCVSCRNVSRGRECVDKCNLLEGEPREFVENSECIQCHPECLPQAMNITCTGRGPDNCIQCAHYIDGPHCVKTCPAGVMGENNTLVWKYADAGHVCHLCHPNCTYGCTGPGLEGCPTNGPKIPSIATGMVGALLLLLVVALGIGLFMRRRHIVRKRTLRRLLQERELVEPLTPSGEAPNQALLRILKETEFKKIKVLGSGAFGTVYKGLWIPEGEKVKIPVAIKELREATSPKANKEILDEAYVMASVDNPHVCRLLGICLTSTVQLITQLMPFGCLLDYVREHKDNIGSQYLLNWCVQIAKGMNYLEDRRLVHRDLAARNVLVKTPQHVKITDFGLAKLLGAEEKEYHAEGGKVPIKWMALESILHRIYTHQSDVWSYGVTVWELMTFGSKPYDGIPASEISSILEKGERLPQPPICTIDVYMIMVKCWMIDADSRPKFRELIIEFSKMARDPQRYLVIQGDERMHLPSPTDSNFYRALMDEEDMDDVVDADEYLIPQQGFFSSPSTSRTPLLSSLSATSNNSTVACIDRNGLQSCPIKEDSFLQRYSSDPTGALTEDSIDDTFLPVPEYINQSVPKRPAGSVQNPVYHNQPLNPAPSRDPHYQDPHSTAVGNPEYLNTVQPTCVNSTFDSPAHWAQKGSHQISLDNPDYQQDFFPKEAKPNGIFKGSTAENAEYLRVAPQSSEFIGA
Fibroblast growth factor 10 (Homo sapiens), sequence (O15520 whole entry, looked up): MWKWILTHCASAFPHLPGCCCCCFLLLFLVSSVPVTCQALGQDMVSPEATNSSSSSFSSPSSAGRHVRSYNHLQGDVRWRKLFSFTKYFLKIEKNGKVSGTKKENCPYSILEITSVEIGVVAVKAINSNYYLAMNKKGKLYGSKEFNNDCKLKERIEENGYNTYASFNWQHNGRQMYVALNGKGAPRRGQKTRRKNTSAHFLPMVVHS
Alpha-bungarotoxin (Bungarus multicinctus), sequence (P60615 whole entry, looked up): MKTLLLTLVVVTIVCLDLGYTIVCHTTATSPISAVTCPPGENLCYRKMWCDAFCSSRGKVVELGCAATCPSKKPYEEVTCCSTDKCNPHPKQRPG

With `COc1ccc(COC(=O)NN=C2C[C@@H](O)[C@@H](O)[C@@H]3[C@@H]4C(=O)N(Cc5ccc6c(c5)OCO6)C(=O)[C@@H]4CC[C@H]23)cc1`, the composite z-score in test [1] was -0.218; in test [2], 1.16; in test [3], 1.41; in test [5], -0.67; in test [6], -0.104; in test [7] it was -0.953. For the same compound, the composite z-score in [8] was -0.152; in test [9] it was -1.03; in test [10] it was 0.991; in test [11], -0.433; in [13], -0.34; in test [14] it was -0.704. The composite z-score in test [15] was -0.276; in [16], 0.0438; in test [17], 0.0121; in test [18] it was 0.788; in test [19], 0.0406; in test [20], 0.164. Moreover, the z-score is 0.491 (inactive) in test [4] and -0.191 in test [12].

With `O=C1CCCC=C1C(O)C1CCCCC1` (stereo not given), the composite z-score is -0.895 in test [1]; -0.214 in [2]; -0.476 in [3]; 0.42 in [5]; -0.0973 in [6]; 0.309 in test [7]. For the same compound, the composite z-score in test [8] is 0.324; in test [9], 0.165; in test [10], 0.615; in [11], -0.64; in test [13], -0.0231; in test [14] it was -0.583. In addition, the composite z-score in [15] is -0.389; in test [16] it was 0.0088; in test [17] it was -0.186; in [18], -0.134; in [19], -0.207; in [20], -0.268. For the same compound, the results for the z-score in test [4] and in test [12] were 0.301 (inactive) and 0.108, respectively.

Consider `Cc1ccc(C(C)C)n1C(=O)OC(C)(C)C`, for which the composite z-score in test [1] was -0.0286; in test [2] it was -0.271; in test [3], -0.611; in test [5] it was 0.789; in [6] it was 0.61; in test [7], 0.55. Also, the composite z-score in [8] is 0.807; in test [9] it was 0.768; in test [10] it was -0.124; in [11] it was 0.471; in [13], 0.587; in test [14], -0.159. The composite z-score was -0.659 in test [15]; -0.0704 in [16]; -0.13 in test [17]; -0.255 in test [18]; 0.241 in test [19]; 0.0251 in [20]. In addition, the z-score in test [4] is -1.45 (inactive); in test [12] it was 1.85.

Turning to `CC(=O)OC[C@H]1O[C@H](C#CCCc2ccccc2)C=C[C@@H]1OC(C)=O`, the composite z-score in test [1] was 1.05; in test [2], -0.0993; in test [3], -0.438; in test [5], 0.787; in [6], -0.113; in [7], 0.187. In addition, the composite z-score in [8] was 0.981; in test [9] it was 1.02; in [10], 0.309; in test [11] it was -0.515; in test [13], 0.751; in test [14], -0.288. Besides, the composite z-score in [15] is -0.715; in test [16] it was -0.0721; in test [17], 0.0204; in test [18], 0.0658; in [19], 0.128; in test [20], 1.53. Besides, the z-score is 0.181 (inactive) in test [4] and -1.12 in test [12].

Take `COC(=O)[C@H](C)NC(=O)CCC1CC(OC(=O)NCCc2ccc(F)cc2)CC2(CCCC(COC(=O)NCCc3ccccc3OC)O2)O1` (stereo not given in full): the composite z-score in test [1] is 0.557; in [2], -0.0554; in test [3] it was -0.494; in test [5], 1.11; in [6], 1.05; in [7], 0.484. Also, the composite z-score was found to be 1.16 in test [8]; 1.26 in test [9]; 0.176 in test [10]; 1.35 in test [11]; 0.638 in test [13]; 0.48 in test [14]. For the same compound, the composite z-score in test [15] is -0.211; in test [16] it was -0.0403; in test [17] it was 0.0141; in [18] it was 0.177; in [19] it was 0.195; in test [20], 0.434. Besides, the results for the z-score in [4] and in test [12] were -0.221 (inactive) and -0.466, respectively.

On to `COC(=O)CC=C[C@@H](C)[C@@H](C=NOC[C@@H](O)[C@H]1O[C@@H]2OC(C)(C)O[C@@H]2[C@H]1O)OC`, for which the composite z-score in test [1] was 0.42; in test [2], -0.0276; in test [3], -0.673; in test [5], 0.247; in [6], 0.589; in [7], 0.496. Further, the composite z-score in test [8] is 0.115; in [9], 0.56; in test [10], -0.16; in [11], 0.416; in test [13] it was 0.638; in test [14], -0.139. Besides, the composite z-score in test [15] was -0.565; in test [16], -0.012; in test [17], -0.0035; in test [18], -0.234; in test [19] it was 0.422; in [20], 0.265. Besides, the z-score in test [4] is -0.123 (inactive); in test [12], -0.594.
